Bioassay records as filed in PubChem BioAssay.
Only some compounds are listed: those with a hit (about 2.9% of all), similar ones and a draw of the others.
proKLK7 act – activates the human kallikrein-7 zymogen | actives 0.9% (n = 370,000) | activation, % at 7 µM | P49862 | purified proKLK7, EDANS-DABCYL substrate fluorescence; 100% is mature enzyme control, 0% vehicle;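 active means activation above the mean of all tested compounds plus 3 SD, computed per campaign excluding outliers beyond control limits, cut at about 13% in these data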
PLCb3 inh – inhibitors of human phospholipase C beta3 | inhibition, % at 12.2 µM | Purified PLC-beta3, fluorogenic substrate, fluorescence | AID 720704 | actives 0.18% (n = 370,000) | Q01970; in the data active means inhibition above about 11%
ADAM17 inh – inhibitors of human ADAM17; inhibition, % at 6.95 µM; actives 0.83% (n = 370,000); recombinant ADAM17, EDANS/DABCYL FRET peptide cleavage; P78536;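 active means inhibition above the mean of compounds lying between control limits plus 3 SD, set per campaign, cut at about 8.5% in these data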
Target sequence (P78536 215-824 limits assumed): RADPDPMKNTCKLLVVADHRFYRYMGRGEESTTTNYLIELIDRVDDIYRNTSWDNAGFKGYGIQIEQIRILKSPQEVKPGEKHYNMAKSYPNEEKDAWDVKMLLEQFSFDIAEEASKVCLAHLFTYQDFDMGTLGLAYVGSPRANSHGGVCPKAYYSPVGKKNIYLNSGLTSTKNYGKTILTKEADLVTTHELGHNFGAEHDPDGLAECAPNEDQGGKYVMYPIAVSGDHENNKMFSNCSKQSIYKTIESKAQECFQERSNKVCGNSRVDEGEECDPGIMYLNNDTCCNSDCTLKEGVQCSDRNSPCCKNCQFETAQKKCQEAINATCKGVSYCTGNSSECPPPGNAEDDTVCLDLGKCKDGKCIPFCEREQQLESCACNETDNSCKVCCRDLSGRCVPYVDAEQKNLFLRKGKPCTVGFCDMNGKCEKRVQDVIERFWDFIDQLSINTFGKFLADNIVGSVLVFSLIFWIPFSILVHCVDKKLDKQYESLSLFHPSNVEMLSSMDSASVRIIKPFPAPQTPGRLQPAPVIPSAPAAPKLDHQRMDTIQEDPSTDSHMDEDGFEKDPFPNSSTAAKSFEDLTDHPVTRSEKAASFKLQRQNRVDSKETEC
ADAM10 inh – inhibits human ADAM10; O14672; actives 0.62% (n = 370,000); inhibition, % at 7 µM; AID 720582; recombinant ADAM10, EDANS/DABCYL FRET peptide cleavage, 3 h;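 active means inhibition above a per-campaign cutoff equal to the mean of compounds falling between control-based bounds plus 3 SD, cut at about 20% in these data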
PLCg1 inh – blocks human PLC-gamma1 enzyme activity; inhibition, % at 12.2 µM; purified PLC-gamma1, fluorogenic substrate, fluorescence; AID 720700; P19174; actives 0.84% (n = 370,000)
PLCg1 ctr – inhibits human PLC-gamma1 in PLC-beta3 counter-screen. AID 743258. shares compounds with PLCg1 inh. actives 3.1% (n = 3,300). inhibition, % at 12.3 µM. purified PLC-gamma1, fluorogenic substrate, fluorescence
PLCbeta3 conf – human PLC-beta3 inhibition, confirmation; shares compounds with PLCg1 inh; purified PLC-beta3, fluorogenic substrate fluorescence; inhibition, % at 12.3 µM; actives 1% (n = 3,300); AID 743261; in the data active means inhibition above about 11%
Each line names hits and unclear results; the compound was inactive in the other large screens (follow-up assays come after a bar, where shown); ! = a repeat was not active. Unless noted, no stated cut-off is given here; in the data, active means inhibition above about 9.5%; inactive means the rest.

CN1[C@@H]2CC[C@H]1CC(OC(=O)C(CO)c1ccccc1)C2 (stereo not given in full)	none
C=CCN(C(=O)CNC(=O)c1ccco1)C(C(=O)NC1CCCCC1)c1ccc(F)cc1 (stereo not given)	PLCg1 inh 10 | PLCg1 ctr inactive | PLCbeta3 conf inactive
O=C(NN=C/C=C/c1ccco1)c1cc(-c2ccc(Cl)cc2)n[nH]1	none
C(=NOCc1ccccc1)c1ccccn1	PLCb3 inh 12.5 | PLCg1 ctr inactive | PLCbeta3 conf inactive
CCC(=O)Nc1cccc2ccccc12	PLCg1 inh 11 | PLCg1 ctr inactive | PLCbeta3 conf inactive
Cc1ccc(/C=N/n2c(-c3ccco3)n[nH]c2=S)s1	PLCg1 inh 11 | PLCg1 ctr inactive | PLCbeta3 conf inactive
CCOC(=O)c1c(C)[nH]c(C)c1C(=O)CN1C(=O)NC2(CCCCCC2)C1=O	none
Cc1ccc(S(=O)(=O)CCC(=O)N(CCCN2CCOCC2)c2nc3ccccc3s2)cc1	PLCg1 inh 13 | PLCg1 ctr inactive | PLCbeta3 conf inactive
CC1(C)Cc2nc(Cl)c(C(N)=O)cc2CO1	PLCg1 inh 10 | PLCg1 ctr inactive | PLCbeta3 conf inactive
COc1ccc2nc(NC(=O)C3CCN(S(=O)(=O)c4cnc[nH]4)CC3)sc2c1	none
CC(C)[C@@H]1CC[C@@H](C)C[C@H]1OC(=O)C[n+]1cc(-c2ccc(Cl)cc2)n2c1CCCCC2	PLCg1 inh 12 | PLCg1 ctr inactive | PLCbeta3 conf inactive
O=C(Nc1cccnc1)c1ccccc1Oc1ccccc1	PLCb3 inh 11 | PLCg1 ctr inactive | PLCbeta3 conf inactive
O=C(Cn1c(=O)oc2ccccc21)Nc1ccc(Cl)cc1	PLCg1 inh 11 | PLCg1 ctr inactive | PLCbeta3 conf inactive
O=[N+]([O-])c1ccc(N2CCN(Cc3ccc([N+](=O)[O-])o3)CC2)cc1	PLCg1 inh 9.8 | PLCg1 ctr inactive | PLCbeta3 conf inactive
COc1ccc(-c2cc(C(=O)NN=Cc3ccc(C)s3)[nH]n2)cc1	none
COc1ccccc1CNC(=O)COC(=O)Cn1cnc2c1c(=O)n(C)c(=O)n2C	PLCb3 inh 11 | PLCg1 ctr inactive | PLCbeta3 conf inactive
C=CC[C@H](CC(=O)N(CCO)Cc1ccccc1)C(=O)N[C@H](COC(=O)[C@H](CC=C)CC(=O)OC(C)(C)C)Cc1c[nH]c2ccccc12	none
O=[N+]([O-])c1nccn1CC(O)CO (stereo not given)	PLCg1 inh 10 | PLCg1 ctr inactive | PLCbeta3 conf inactive
CCOc1ccc(C(=O)NC(=S)Nc2ccccc2N2CCOCC2)cc1Br	PLCg1 inh 9.9 | PLCg1 ctr inactive | PLCbeta3 conf inactive
Cc1ccc(/C=N/Nc2nncn2N)cc1	PLCg1 inh 11 | PLCg1 ctr inactive | PLCbeta3 conf inactive
Cc1cccc(CN2CCN(CC(=O)NCc3ccc(F)cc3)C2=O)c1	PLCg1 inh 11 | PLCg1 ctr inactive | PLCbeta3 conf inactive
OC1C2COC(O2)C2OC(c3ccccc3)OC12 (stereo not given)	none
CCCCC(NC(=O)COc1cc2c(c3oc(=O)cc(C)c13)CCC(C)(C)O2)C(=O)O (stereo not given)	none
NS(=O)(=O)c1cccc(NC(=O)COC(=O)C2CCN(S(=O)(=O)c3cccs3)CC2)c1	PLCg1 inh 9.7 | PLCg1 ctr inactive | PLCbeta3 conf inactive
Cc1ccc(C(=O)NCCN2C3=NC[C@@H](Cc4ccccc4)N3C[C@H]2Cc2ccc(O)cc2)cc1Br	PLCg1 inh 9.9 | PLCg1 ctr inactive | PLCbeta3 conf inactive
COC(=O)[C@]12CCCCC=C1N(Cc1cccc3ccccc13)C(=O)[C@H](CC(=O)NCc1ccc(C)o1)C2	none
CN1C2CC(OC(=O)C(CO)c3ccccc3)CC1C1OC12 (stereo not given)	PLCg1 inh 10.5! | PLCg1 ctr inactive | PLCbeta3 conf inactive
CC12CCC(C(=O)NNc3ccccc3)(OC1=O)C2(C)C (stereo not given)	none
Cc1cc(C(=O)Nc2ccccc2N2CCOCC2)no1	none
C[C@H](NC(=O)c1nc[nH]c1C(=O)N1CCc2ccccc2C1)C(=O)OC(C)(C)C	none
Cc1ccc(-c2cc(-c3nnc4sc(COc5ccccc5)nn34)[nH]n2)cc1	none
